# Test results taken from the supplement of paper PMC8975748.
# Structures can show the parent of a compound that is named as a salt. ± gives the standard deviation of the averaged measurements.
# Assays:
# [1] = system: Saccharomyces cerevisiae BY4741 SeMeCo community; experiment: mean cell size (pixel area) (pixels); higher = larger cells; details: 10 µM; 24 h; SM minimal medium
# How it was run: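 A fluorescent Saccharomyces cerevisiae BY4741 community carrying four plasmids was used, with each plasmid complementing one auxotrophy and bearing a fluorescent marker. An overnight preculture at OD600 = 1.0 was diluted to OD600 = 0.3, and 70 µl went into 384-well plates acoustically predosed with drug (final 10 µM) in SM medium for 24 h. After paraformaldehyde fixation, cells were imaged by automated confocal microscopy and analysed in Harmony, giving the mean cell pixel area per well. Each value is the average of 3 replicates. Same SeMeCo high-content imaging drug screen: Selleck FDA-approved drugs at 10 µM, 24 h in SM medium, 384-well plates, 3 replicates.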
# [2] = system: Saccharomyces cerevisiae BY4741 SeMeCo community; experiment: z-score of prototroph abundance vs DMSO median; higher = larger share of this subpopulation than in DMSO controls; details: 10 µM; 24 h; SM minimal medium; subpopulation (auxotrophy): Prototroph
# How it was run: (§1)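 A community of Saccharomyces cerevisiae BY4741 was built from four plasmids that each restored one auxotrophy and encoded a distinct fluorescent protein. Pre-grown overnight to OD600 1.0 and diluted to 0.3, it was dispensed at 70 µl into 384-well plates acoustically predosed with library drugs for a final 10 µM, and grown 24 h in minimal SM medium. Cells were then paraformaldehyde-fixed and imaged by automated confocal microscopy. Thresholds and autofluorescence correction came from single-auxotroph fluorescent strains, and each subpopulation's abundance was scored as a z-score relative to the vehicle-well median.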
# [3] = system: Saccharomyces cerevisiae BY4741 SeMeCo community; experiment: z-score of subpopulation abundance vs DMSO median, subpopulation auxotrophic for L; higher = larger share of this subpopulation than in DMSO controls; details: 10 µM; 24 h; SM minimal medium; subpopulation (auxotrophy): L
# How it was run: as §1
# [4] = system: Saccharomyces cerevisiae BY4741 SeMeCo community; experiment: z-score of subpopulation abundance vs DMSO median, subpopulation auxotrophic for H; higher = larger share of this subpopulation than in DMSO controls; details: 10 µM; 24 h; SM minimal medium; subpopulation (auxotrophy): H
# How it was run: as §1
# [5] = system: Saccharomyces cerevisiae BY4741 SeMeCo community; experiment: z-score of subpopulation abundance vs DMSO median, subpopulation auxotrophic for LM; higher = larger share of this subpopulation than in DMSO controls; details: 10 µM; 24 h; SM minimal medium; subpopulation (auxotrophy): LM
# How it was run: as §1
# [6] = system: Saccharomyces cerevisiae BY4741 SeMeCo community; experiment: z-score of subpopulation abundance vs DMSO median, subpopulation auxotrophic for HM; higher = larger share of this subpopulation than in DMSO controls; details: 10 µM; 24 h; SM minimal medium; subpopulation (auxotrophy): HM
# How it was run: as §1
# [7] = system: Saccharomyces cerevisiae BY4741 SeMeCo community; experiment: z-score of subpopulation abundance vs DMSO median, subpopulation auxotrophic for UM; higher = larger share of this subpopulation than in DMSO controls; details: 10 µM; 24 h; SM minimal medium; subpopulation (auxotrophy): UM
# How it was run: as §1
# [8] = system: Saccharomyces cerevisiae BY4741 SeMeCo community; experiment: z-score of subpopulation abundance vs DMSO median, subpopulation auxotrophic for HL; higher = larger share of this subpopulation than in DMSO controls; details: 10 µM; 24 h; SM minimal medium; subpopulation (auxotrophy): HL
# How it was run: as §1
# [9] = system: Saccharomyces cerevisiae BY4741 SeMeCo community; experiment: z-score of subpopulation abundance vs DMSO median, subpopulation auxotrophic for HLU; higher = larger share of this subpopulation than in DMSO controls; details: 10 µM; 24 h; SM minimal medium; subpopulation (auxotrophy): HLU
# How it was run: as §1
# [10] = system: Saccharomyces cerevisiae BY4741 SeMeCo community; experiment: z-score of subpopulation abundance vs DMSO median, subpopulation auxotrophic for HLM; higher = larger share of this subpopulation than in DMSO controls; details: 10 µM; 24 h; SM minimal medium; subpopulation (auxotrophy): HLM
# How it was run: as §1
# [11] = system: Saccharomyces cerevisiae BY4741 SeMeCo community; experiment: z-score of subpopulation abundance vs DMSO median, subpopulation auxotrophic for HUM; higher = larger share of this subpopulation than in DMSO controls; details: 10 µM; 24 h; SM minimal medium; subpopulation (auxotrophy): HUM
# How it was run: as §1
# [12] = system: Saccharomyces cerevisiae BY4741 SeMeCo community; experiment: z-score of subpopulation abundance vs DMSO median, subpopulation auxotrophic for LUM; higher = larger share of this subpopulation than in DMSO controls; details: 10 µM; 24 h; SM minimal medium; subpopulation (auxotrophy): LUM
# How it was run: as §1
# [13] = system: Saccharomyces cerevisiae BY4741 SeMeCo community; experiment: z-score of subpopulation abundance vs DMSO median, subpopulation auxotrophic for M; higher = larger share of this subpopulation than in DMSO controls; details: 10 µM; 24 h; SM minimal medium; subpopulation (auxotrophy): M
# How it was run: as §1
# [14] = system: Saccharomyces cerevisiae BY4741 SeMeCo community; experiment: z-score of subpopulation abundance vs DMSO median, subpopulation auxotrophic for LU; higher = larger share of this subpopulation than in DMSO controls; details: 10 µM; 24 h; SM minimal medium; subpopulation (auxotrophy): LU
# How it was run: as §1
# [15] = system: Saccharomyces cerevisiae BY4741 SeMeCo community; experiment: z-score of subpopulation abundance vs DMSO median, subpopulation auxotrophic for HU; higher = larger share of this subpopulation than in DMSO controls; details: 10 µM; 24 h; SM minimal medium; subpopulation (auxotrophy): HU
# How it was run: as §1
# [16] = system: Saccharomyces cerevisiae BY4741 SeMeCo community; experiment: z-score of subpopulation abundance vs DMSO median, subpopulation auxotrophic for HLUM; higher = larger share of this subpopulation than in DMSO controls; details: 10 µM; 24 h; SM minimal medium; subpopulation (auxotrophy): HLUM
# How it was run: as §1
# [17] = system: Saccharomyces cerevisiae BY4741 SeMeCo community; experiment: z-score of subpopulation abundance vs DMSO median, subpopulation auxotrophic for U; higher = larger share of this subpopulation than in DMSO controls; details: 10 µM; 24 h; SM minimal medium; subpopulation (auxotrophy): U
# How it was run: as §1
SMILES,mean cell size [1],z-score of prototroph abundance [2],z-score of subpopulation abundance [3],z-score of subpopulation abundance [4],z-score of subpopulation abundance [5],z-score of subpopulation abundance [6],z-score of subpopulation abundance [7],z-score of subpopulation abundance [8],z-score of subpopulation abundance [9],z-score of subpopulation abundance [10],z-score of subpopulation abundance [11],z-score of subpopulation abundance [12],z-score of subpopulation abundance [13],z-score of subpopulation abundance [14],z-score of subpopulation abundance [15],z-score of subpopulation abundance [16],z-score of subpopulation abundance [17]
C=C[C@]1(C)C[C@@H](OC(=O)CSC(C)(C)CNC(=O)[C@H](N)C(C)C)[C@]2(C)[C@H](C)CC[C@]3(CCC(=O)[C@H]32)[C@@H](C)[C@@H]1O [Valnemulin HCl],12.3 ± 0.19,-0.65,0.38,0.85,0.54,0.32,0.26,0.85,1.01,0.18,0.58,0.67,,,,,
CCC(=O)c1c(O)cc(O)cc1O [Flopropione],12.5 ± 0.18,0.7,-0.09,0.18,0.21,,,-0.4,,0.03,-0.23,-0.46,0.69,-0.57,1.06,-0.26,
C[C@H]1COc2c(C3(N)CC3)c(F)cc3c(=O)c(C(=O)O)cn1c23 [Pazufloxacin mesylate],12.5 ± 0.28,-0.35,0.31,0.02,-0.18,-0.36,-0.02,-0.07,,-0.08,-0.08,-0.3,-0.46,0.86,0.48,0.08,0.53
NC(CO)(CO)CO [Trometamol],12.2 ± 0.18,-0.35,0.58,-0.42,,,0.88,0,,-0.69,-0.08,0.42,0.08,0.36,0.55,-0.35,0.6
Cc1cc(-n2c(=O)[nH]c(=O)n(C)c2=O)ccc1Oc1ccc(SC(F)(F)F)cc1 [Toltrazuril],12.53 ± 0.12,0.02,-0.15,0.2,-0.18,0.1,-0.14,0.24,0,-0.31,,-0.13,,,0.29,0.28,-0.51
CC1=C(C(=O)OCCN(Cc2ccccc2)c2ccccc2)C(c2cccc([N+](=O)[O-])c2)C(P2(=O)OCC(C)(C)CO2)=C(C)N1 (stereo not given) [Efonidipine],12.6 ± 0.14,-1.56,0.97,1.79,2.26,,0.8,0.79,,1.02,1.54,2.5,0.03,1.04,1.86,1.4,0.34
CC(=O)[C@H]1CC[C@H]2[C@@H]3CC=C4C[C@@H](O)CC[C@]4(C)[C@H]3CC[C@]12C [Pregnenolone],12.46 ± 0.12,0.29,1.12,-0.46,0.32,-0.44,-0.48,0.47,,0.71,-0.94,-0.02,-0.05,-0.42,-0.76,0.21,-0.89
